# Results published in paper PMC7862700, “An all-to-all approach to the identification of sequence-specific readers for epigenetic DNA modifications on cytosine”.
# Key:
# Assay in all cases: DAPPL (digital affinity profiling via proximity ligation, sequencing); 10 mM Tris-HCl pH 7.5, 50 mM NaCl, 1 mM DTT, 4% glycerol, room temperature, 30 min; GST-TFs on glutathione beads, 16-mer random dsDNA library, 0.1% formaldehyde crosslink after washing; high values mean tight binding
# FLI1 = molecular target: T1, FLI1 (Homo sapiens, UniProt Q01543 1-452); settings: protein: recombinant; tags: N-terminal GST; dsDNA, one strand shown
# T1 sequence: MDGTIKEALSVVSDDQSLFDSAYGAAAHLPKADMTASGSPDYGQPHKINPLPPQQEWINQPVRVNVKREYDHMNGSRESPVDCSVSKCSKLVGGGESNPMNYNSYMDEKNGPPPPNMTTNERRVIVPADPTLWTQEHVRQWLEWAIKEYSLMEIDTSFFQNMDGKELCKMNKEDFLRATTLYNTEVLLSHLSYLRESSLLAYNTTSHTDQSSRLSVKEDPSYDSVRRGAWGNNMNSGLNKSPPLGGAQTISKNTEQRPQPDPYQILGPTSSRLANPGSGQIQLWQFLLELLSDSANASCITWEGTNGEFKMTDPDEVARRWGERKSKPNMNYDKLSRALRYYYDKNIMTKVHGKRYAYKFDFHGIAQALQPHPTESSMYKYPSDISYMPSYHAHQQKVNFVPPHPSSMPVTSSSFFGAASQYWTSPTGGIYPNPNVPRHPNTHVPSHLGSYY
# In short: (§1)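 Sequencing on an Illumina NextSeq500 followed washing, crosslinking with 0.1% formaldehyde, proximity ligation (BsaI/T4 ligase, 1 h, 37 °C) and PCR amplification of pools that had been incubated for 30 min at room temperature with 200 nmole of a random double-stranded 16-mer DNA library in Tris/NaCl/DTT/glycerol buffer. Each pool held DNA-barcoded human transcription factors, expressed in yeast as GST fusions and captured on glutathione beads, plus a tag-only sample. Binding signal is a hexamer's read frequency for a factor divided by its frequency in the tag-only sample.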
# ELK1 = molecular target: T2, ELK1 (Homo sapiens, UniProt P19419 1-428); settings: protein: recombinant; tags: N-terminal GST; dsDNA, one strand shown
# T2 sequence: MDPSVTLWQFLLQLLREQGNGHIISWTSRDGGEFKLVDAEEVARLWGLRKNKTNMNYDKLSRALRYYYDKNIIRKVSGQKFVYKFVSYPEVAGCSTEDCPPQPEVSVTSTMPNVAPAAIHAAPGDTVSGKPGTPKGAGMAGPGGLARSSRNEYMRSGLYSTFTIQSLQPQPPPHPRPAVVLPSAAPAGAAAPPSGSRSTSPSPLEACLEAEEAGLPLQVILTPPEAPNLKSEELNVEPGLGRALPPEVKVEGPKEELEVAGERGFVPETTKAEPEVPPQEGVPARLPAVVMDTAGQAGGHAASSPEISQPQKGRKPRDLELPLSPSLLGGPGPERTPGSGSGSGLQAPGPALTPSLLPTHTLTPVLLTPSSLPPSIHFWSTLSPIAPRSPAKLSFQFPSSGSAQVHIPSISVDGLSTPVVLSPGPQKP
# In short: as §1
# GABPA = molecular target: T3, GABPA (Homo sapiens, UniProt Q06546 1-454); settings: protein: recombinant; tags: N-terminal GST; dsDNA, one strand shown
# T3 sequence: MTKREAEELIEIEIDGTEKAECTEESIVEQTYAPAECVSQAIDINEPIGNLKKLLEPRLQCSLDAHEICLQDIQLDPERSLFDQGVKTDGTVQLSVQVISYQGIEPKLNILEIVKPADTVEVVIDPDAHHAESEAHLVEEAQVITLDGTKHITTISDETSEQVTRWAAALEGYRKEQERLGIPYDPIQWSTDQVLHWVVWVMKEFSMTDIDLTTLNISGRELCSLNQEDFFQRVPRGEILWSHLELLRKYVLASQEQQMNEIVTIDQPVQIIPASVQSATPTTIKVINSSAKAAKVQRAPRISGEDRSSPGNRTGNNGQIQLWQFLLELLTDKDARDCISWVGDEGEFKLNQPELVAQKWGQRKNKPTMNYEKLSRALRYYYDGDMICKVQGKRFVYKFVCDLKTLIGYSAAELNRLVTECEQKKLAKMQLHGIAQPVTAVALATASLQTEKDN
# In short: as §1
# ERG = molecular target: T4, ERG (Homo sapiens, UniProt P11308 1-479); settings: protein: recombinant; tags: N-terminal GST; dsDNA, one strand shown
# T4 sequence: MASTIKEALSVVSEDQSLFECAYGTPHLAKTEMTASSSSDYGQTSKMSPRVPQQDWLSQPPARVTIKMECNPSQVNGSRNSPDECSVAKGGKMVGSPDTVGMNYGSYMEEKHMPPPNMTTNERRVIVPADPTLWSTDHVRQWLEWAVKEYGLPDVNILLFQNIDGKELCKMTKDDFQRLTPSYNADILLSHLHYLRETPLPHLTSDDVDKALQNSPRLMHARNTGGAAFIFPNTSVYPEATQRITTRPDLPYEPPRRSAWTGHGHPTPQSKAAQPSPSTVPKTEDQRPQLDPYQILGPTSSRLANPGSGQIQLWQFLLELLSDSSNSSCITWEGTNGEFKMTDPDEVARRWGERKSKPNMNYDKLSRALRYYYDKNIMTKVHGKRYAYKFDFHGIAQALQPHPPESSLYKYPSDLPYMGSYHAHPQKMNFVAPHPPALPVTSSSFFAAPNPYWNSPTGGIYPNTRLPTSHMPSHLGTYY
# In short: as §1
# ELF1 = ELF1 (Homo sapiens, UniProt P32519 1-619); settings: protein: recombinant; tags: N-terminal GST; dsDNA, one strand shown
# Sequence of ELF1 (P32519 whole entry): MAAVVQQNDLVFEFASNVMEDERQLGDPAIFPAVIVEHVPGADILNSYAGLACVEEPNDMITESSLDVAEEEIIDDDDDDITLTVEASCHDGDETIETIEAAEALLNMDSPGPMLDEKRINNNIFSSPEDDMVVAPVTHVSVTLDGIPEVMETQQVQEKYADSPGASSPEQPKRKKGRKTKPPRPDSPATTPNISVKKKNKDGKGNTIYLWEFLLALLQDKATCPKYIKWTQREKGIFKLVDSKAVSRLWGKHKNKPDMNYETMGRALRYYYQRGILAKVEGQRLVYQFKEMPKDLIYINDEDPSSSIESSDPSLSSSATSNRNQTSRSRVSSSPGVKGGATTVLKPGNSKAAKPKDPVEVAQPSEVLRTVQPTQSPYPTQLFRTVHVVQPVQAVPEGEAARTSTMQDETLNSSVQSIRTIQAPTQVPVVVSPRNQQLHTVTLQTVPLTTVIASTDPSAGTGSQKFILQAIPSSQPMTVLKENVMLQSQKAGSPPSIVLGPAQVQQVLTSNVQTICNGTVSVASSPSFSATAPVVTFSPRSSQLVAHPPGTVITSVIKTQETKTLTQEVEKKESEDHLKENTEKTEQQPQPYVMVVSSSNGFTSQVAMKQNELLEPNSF
# In short: as §1
# EHF = molecular target: T5, EHF (Homo sapiens, UniProt Q9NZC4 1-300); settings: protein: recombinant; tags: N-terminal GST; dsDNA, one strand shown
# T5 sequence: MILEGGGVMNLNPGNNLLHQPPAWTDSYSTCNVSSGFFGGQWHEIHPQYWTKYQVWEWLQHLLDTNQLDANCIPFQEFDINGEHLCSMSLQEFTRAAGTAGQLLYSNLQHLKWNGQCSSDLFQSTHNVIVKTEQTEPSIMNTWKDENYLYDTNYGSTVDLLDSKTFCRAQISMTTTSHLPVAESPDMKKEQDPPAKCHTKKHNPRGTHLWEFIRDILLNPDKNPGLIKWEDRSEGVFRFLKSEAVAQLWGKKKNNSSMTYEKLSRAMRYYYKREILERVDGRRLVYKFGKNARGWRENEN
# In short: as §1
# SPI1 = SPI1 (Homo sapiens, UniProt P17947 1-270); settings: protein: recombinant; tags: N-terminal GST; dsDNA, one strand shown
# In short: as §1
# SPIB = SPIB (Homo sapiens, UniProt Q01892 1-262); settings: protein: recombinant; tags: N-terminal GST; dsDNA, one strand shown
# Sequence of SPIB (Q01892 whole entry): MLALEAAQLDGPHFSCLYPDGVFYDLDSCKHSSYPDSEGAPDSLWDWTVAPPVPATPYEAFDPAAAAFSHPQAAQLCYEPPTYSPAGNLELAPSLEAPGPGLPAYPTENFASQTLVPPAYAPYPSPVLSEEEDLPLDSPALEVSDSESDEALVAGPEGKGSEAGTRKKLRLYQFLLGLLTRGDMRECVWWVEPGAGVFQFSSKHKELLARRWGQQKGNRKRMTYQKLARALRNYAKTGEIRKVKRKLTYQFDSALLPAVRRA
# In short: as §1
# ELK3 = molecular target: T6, ELK3 (Homo sapiens, UniProt P41970 1-407); settings: protein: recombinant; tags: N-terminal GST; dsDNA, one strand shown
# T6 sequence: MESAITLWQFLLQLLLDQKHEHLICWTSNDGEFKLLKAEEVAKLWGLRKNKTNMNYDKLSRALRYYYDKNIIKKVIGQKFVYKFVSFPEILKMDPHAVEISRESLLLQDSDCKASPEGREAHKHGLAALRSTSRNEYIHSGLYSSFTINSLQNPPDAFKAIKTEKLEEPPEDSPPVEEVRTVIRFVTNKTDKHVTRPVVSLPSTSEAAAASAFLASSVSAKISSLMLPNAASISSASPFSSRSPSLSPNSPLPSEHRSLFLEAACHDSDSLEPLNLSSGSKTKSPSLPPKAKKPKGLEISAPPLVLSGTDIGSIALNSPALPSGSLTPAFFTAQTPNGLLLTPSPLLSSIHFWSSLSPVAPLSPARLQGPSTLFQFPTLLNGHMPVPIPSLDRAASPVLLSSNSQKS
# In short: as §1
# FEV = molecular target: T7, FEV (Homo sapiens, UniProt Q99581 1-238); settings: protein: recombinant; tags: N-terminal GST; dsDNA, one strand shown
# T7 sequence: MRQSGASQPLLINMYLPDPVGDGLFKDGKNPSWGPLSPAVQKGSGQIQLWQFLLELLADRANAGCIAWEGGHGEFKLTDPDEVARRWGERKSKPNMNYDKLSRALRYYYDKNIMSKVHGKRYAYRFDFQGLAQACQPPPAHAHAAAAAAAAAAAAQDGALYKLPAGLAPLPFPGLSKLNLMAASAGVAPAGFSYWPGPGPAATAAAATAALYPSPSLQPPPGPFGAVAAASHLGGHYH
# In short: as §1
# ETV5 = ETV5 (Homo sapiens, UniProt P41161 1-510); settings: protein: recombinant; tags: N-terminal GST; dsDNA, one strand shown
# Sequence of ETV5 (P41161 whole entry): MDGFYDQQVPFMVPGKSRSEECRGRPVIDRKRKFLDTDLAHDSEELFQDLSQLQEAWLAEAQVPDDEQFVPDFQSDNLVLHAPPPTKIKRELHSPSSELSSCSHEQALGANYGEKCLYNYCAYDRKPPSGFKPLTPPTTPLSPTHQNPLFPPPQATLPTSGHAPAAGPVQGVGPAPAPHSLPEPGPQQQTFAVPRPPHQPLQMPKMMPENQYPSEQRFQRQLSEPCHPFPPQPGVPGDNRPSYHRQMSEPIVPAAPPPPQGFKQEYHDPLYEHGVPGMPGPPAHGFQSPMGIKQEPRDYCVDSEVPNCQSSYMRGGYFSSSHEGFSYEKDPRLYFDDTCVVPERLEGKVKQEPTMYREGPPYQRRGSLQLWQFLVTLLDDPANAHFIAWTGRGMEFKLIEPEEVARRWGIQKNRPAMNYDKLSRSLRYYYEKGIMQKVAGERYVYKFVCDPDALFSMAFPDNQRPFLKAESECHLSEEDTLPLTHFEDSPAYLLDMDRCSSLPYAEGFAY
# In short: as §1
# HSF1 = HSF1 (Homo sapiens, UniProt Q00613 1-529); settings: protein: recombinant; tags: N-terminal GST; chain copies: 3; dsDNA, one strand shown
# Sequence of HSF1 (Q00613 whole entry): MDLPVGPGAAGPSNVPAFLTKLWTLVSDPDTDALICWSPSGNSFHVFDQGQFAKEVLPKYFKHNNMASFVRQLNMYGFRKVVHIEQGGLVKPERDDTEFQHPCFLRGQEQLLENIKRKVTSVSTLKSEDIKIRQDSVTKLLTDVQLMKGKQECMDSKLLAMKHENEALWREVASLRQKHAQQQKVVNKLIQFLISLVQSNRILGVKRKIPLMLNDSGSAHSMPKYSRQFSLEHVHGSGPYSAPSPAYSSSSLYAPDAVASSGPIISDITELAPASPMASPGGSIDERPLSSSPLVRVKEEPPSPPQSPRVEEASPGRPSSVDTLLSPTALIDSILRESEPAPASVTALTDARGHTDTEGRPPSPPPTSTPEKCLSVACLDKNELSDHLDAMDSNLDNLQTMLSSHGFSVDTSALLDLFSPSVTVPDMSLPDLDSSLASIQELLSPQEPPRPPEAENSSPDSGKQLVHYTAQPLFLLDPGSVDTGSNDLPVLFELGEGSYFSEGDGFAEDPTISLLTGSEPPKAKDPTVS
# In short: as §1
# SPIC = molecular target: T8, SPIC (Homo sapiens, UniProt Q8N5J4 1-248); settings: protein: recombinant; tags: N-terminal GST; dsDNA, one strand shown
# T8 sequence: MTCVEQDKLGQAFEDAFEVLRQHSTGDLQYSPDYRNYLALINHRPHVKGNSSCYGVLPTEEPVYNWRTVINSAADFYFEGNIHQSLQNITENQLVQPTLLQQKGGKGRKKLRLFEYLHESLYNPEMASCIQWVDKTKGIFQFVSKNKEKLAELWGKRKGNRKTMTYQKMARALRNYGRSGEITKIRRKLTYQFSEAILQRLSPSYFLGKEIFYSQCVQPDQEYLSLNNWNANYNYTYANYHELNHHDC
# In short: as §1
# ELF4 = ELF4 (Homo sapiens, UniProt Q99607 1-663); settings: protein: recombinant; tags: N-terminal GST; dsDNA, one strand shown
# Sequence of ELF4 (Q99607 whole entry): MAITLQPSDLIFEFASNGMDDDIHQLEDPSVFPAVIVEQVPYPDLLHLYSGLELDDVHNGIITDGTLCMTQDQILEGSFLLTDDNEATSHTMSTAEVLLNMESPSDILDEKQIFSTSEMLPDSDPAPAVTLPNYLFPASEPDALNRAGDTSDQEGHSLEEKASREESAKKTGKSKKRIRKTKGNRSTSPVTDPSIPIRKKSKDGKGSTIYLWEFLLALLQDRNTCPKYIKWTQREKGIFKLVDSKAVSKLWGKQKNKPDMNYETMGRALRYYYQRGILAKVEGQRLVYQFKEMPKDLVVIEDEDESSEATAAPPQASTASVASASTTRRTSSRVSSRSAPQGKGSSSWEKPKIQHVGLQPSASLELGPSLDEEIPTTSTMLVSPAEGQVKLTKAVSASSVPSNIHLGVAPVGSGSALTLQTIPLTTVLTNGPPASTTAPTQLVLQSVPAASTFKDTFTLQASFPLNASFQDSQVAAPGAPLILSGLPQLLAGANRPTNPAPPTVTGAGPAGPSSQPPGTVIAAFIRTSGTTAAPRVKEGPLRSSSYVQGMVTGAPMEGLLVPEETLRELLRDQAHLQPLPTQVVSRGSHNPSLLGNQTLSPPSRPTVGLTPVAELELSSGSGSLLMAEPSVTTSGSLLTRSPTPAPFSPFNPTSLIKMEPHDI
# In short: as §1
# ELK4 = molecular target: T9, ELK4 (Homo sapiens, UniProt P28324-2 1-405); settings: protein: recombinant; tags: N-terminal GST; dsDNA, one strand shown
# T9 sequence: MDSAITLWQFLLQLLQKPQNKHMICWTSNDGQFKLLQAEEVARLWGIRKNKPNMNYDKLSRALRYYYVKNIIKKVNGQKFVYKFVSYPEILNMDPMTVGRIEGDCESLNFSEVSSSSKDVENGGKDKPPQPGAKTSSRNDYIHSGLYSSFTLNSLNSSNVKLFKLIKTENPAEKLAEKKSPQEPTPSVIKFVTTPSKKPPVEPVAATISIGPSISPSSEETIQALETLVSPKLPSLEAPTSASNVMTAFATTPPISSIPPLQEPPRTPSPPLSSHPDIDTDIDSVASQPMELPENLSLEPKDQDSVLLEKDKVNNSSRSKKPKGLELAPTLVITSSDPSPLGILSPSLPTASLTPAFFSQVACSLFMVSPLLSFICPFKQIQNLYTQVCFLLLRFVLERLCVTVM
# In short: as §1
# ETV2 = molecular target: T10, ETV2 (Homo sapiens, UniProt O00321 1-342); settings: protein: recombinant; tags: N-terminal GST; dsDNA, one strand shown
# T10 sequence: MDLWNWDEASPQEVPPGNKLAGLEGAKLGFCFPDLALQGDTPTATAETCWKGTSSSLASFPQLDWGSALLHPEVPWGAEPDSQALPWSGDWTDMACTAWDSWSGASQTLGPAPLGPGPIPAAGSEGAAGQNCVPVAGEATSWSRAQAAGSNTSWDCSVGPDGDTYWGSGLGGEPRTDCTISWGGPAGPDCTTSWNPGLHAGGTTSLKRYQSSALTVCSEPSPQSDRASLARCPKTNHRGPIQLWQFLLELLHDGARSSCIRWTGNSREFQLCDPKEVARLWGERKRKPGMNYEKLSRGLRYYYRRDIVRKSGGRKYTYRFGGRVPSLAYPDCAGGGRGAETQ
# In short: as §1
# ELF3 = molecular target: T11, ELF3 (Homo sapiens, UniProt P78545 1-371); settings: protein: recombinant; tags: N-terminal GST; dsDNA, one strand shown
# T11 sequence: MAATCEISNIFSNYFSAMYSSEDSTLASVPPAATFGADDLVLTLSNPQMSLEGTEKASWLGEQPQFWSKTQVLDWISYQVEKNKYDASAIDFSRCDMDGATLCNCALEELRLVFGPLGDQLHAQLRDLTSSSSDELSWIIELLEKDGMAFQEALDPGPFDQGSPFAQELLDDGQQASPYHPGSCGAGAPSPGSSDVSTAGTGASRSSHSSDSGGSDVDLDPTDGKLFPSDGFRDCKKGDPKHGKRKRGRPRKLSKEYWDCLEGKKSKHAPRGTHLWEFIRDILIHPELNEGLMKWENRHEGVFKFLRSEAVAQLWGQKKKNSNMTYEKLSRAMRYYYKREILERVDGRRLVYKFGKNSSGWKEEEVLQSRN
# In short: as §1
# CRX = CRX (Homo sapiens, UniProt O43186 1-299); settings: protein: recombinant; tags: N-terminal GST; dsDNA, one strand shown
# Sequence of CRX (O43186 whole entry): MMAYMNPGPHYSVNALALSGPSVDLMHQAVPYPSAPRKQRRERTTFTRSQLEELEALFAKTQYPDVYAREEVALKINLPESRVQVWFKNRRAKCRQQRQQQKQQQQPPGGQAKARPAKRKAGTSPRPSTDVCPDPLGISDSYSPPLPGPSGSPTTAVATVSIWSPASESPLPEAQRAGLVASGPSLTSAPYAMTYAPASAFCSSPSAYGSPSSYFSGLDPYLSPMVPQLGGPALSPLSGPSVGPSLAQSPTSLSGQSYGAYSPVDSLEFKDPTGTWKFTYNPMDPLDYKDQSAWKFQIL
# In short: as §1
# ETV1 = ETV1 (Homo sapiens, UniProt P50549 1-477); settings: protein: recombinant; tags: N-terminal GST; dsDNA, one strand shown
# Sequence of ETV1 (P50549 whole entry): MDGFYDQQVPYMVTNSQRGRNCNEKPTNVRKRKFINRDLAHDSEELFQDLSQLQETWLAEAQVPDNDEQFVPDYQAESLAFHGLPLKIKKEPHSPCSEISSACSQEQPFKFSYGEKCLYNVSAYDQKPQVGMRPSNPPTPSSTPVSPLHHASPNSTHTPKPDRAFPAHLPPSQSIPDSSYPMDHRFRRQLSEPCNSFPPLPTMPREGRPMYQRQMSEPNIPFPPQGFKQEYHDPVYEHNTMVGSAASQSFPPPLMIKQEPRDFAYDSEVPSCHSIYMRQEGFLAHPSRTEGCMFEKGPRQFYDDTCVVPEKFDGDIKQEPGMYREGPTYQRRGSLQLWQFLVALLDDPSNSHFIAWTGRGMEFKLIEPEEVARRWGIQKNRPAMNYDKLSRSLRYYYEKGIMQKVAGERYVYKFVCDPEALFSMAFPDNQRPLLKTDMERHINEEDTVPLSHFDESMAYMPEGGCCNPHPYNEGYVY
# In short: as §1
sequence,measurement,setting,value
CCGGCT,binding signal,FLI1,"1.75 fold enrichment (6-mer frequency, TF over GST control)"
same,binding signal,ELK1,"1.62 fold enrichment (6-mer frequency, TF over GST control)"
same,binding signal,GABPA,"1.65 fold enrichment (6-mer frequency, TF over GST control)"
same,binding signal,ERG,"1.74 fold enrichment (6-mer frequency, TF over GST control)"
same,binding signal,ELF1,"1.68 fold enrichment (6-mer frequency, TF over GST control)"
same,binding signal,EHF,"1.77 fold enrichment (6-mer frequency, TF over GST control)"
same,binding signal,SPI1,"1.73 fold enrichment (6-mer frequency, TF over GST control)"
same,binding signal,SPIB,"1.91 fold enrichment (6-mer frequency, TF over GST control)"
same,binding signal,ELK3,"1.62 fold enrichment (6-mer frequency, TF over GST control)"
same,binding signal,FEV,"1.8 fold enrichment (6-mer frequency, TF over GST control)"
same,binding signal,ETV5,"1.89 fold enrichment (6-mer frequency, TF over GST control)"
same,binding signal,HSF1,"1.3 fold enrichment (6-mer frequency, TF over GST control)"
same,binding signal,SPIC,"1.46 fold enrichment (6-mer frequency, TF over GST control)"
same,binding signal,ELF4,"1.68 fold enrichment (6-mer frequency, TF over GST control)"
same,binding signal,ELK4,"1.53 fold enrichment (6-mer frequency, TF over GST control)"
same,binding signal,ETV2,"1.84 fold enrichment (6-mer frequency, TF over GST control)"
same,binding signal,ELF3,"1.8 fold enrichment (6-mer frequency, TF over GST control)"
same,binding signal,CRX,"1.6 fold enrichment (6-mer frequency, TF over GST control)"
same,binding signal,ETV1,"1.81 fold enrichment (6-mer frequency, TF over GST control)"
